Inconclusive results are not listed. Values without a mark were called inactive. Calls follow the shape of the dose curve; as a rule, active = well fitted inhibition curve with a large enough effect; inconclusive = small, poorly fitted or top-dose-only effect; inactive = flat fitted curve, though single readings scatter.
Target: Lysine-specific demethylase 5B (Homo sapiens) (UniProt Q9UGL1)
Assay: Optimization screen for KDM5B Histone Demethylases FDH coupled qHTS against the LOPAC library (AID 1347166); also: 0% is about no effect
Settings: KDM5B demethylation, FDH-coupled NADH fluorescence (FDH is formaldehyde dehydrogenase); at 57.5 µM (top of the series)
Excerpt: Assay Submitter (PI): Qin Yan, Ph.D. (Yale University) and Xiaodong Cheng, Ph.D. (MD Anderson)
This project was funded as part of the NCI NEXT Program and Chemical Biology Consortium (CBC)
The histone demethylases, KDM5A and KDM5B catalyze the demethylation of lysine 4 on histone H3 (H3K4me3/2). They
are overexpressed in a variety of cancers and have been implicated in cancer cell growth, metastasis, drug resistance, and tumor growth. KDM5A is amplified and overexpressed in breast and gastric cancer; and is translocated in leukemia. While KDM5B is highly expressed in human mammary tumors and breast cancer cell lines, but not in normal adult breast tissue. Moreover, knockdown of KDM5B leads to upregulation of tumor suppressor genes, including BRCA1. The goal of this project is to employ qHTS to identify selective small molecule inhibitors of KDM5A/B demethylase activity to better understand the role of KDM5 in cancer and to develop novel therapies.
We employed an FDH-coupled assay previously reported by Sakurai et al. to monitor in vitro KDM5 demethylase activity. Compounds showing dose response inhibition are re-acquired, validated, and tested for non-specific interference with the formaldehyde dehydrogenase (FDH) counterscreen. True inhibitors are validated using an AlphaLisa secondary screen, which employs an H3K4(me2-1)-specific antibody to monitor demethylation of a biotin-tagged H3K4(me3) peptide substrate. Inhibitors are profiled against KDM4A and KDM6A AlphaLisa counterscreens to determine level of demethylase specificity; and against the TruHits counterscreen to eliminate non-specific inhibitory activity on the AlphaLISA detection method. Selective inhibitors identified from the primary and secondary screening are tested in cells using immunofluorescence to monitor global H3K4 tri-methylation as a measure of KDM5A/B inhibition. This assay is run against the NCGC Lopac collection of about 1,200 compounds to evaluate its amenability to quantitative High Throughput Screening (qHTS) platform.
Early Translation Branch (ETB)
National Center for Advancing Translational Sciences (NCATS), Rockville, MD
National Institute of Health (NIH), Bethesda, Maryland
[1] Sakurai, M et al. A miniaturized screen for inhibitors of Jumonji histone demethylases. Mol Biosyst. 2010 Feb;6(2):357-64. doi: 10.1039/b912993f. Epub 2009 Oct 8.
1536-well Black, solid bottom, medium binding assay plate is purchased from Greiner Bio-one. The enzymes (KDM5B) and substrate (H3K4me3/2) are provided by the principal investigators. The buffer for this assay is composed of 50mM HEPES at pH 7.5 with 0.01% Tween-20.
FDH coupled qHTS protocol:
Three microliter enzyme mix (buffer + 200nM KDM5BDeltaAP final concentration) is dispensed into the assay plate using the BioRAPTR Flying Reagent Dispenser (FRD; Beckton-Dickenson). Compound (at various final concentration) and control solution is pin transferred to the assay plate using the Kalypsys 1536-pin tool apparatus. The assay plate is incubated for 10 min at room temperature followed by addition of 1uL substrate mix (buffer + 100uM ascorbic acid, 50uM ferrous ammonium sulfate, 12.5uM H3K4Me3, 25uM a-ketoglutarate, 0.25 mM NAD+, 0.25 U/mL formaldehyde dehydrogenase using the FRD yielding a total reaction volume of 4 uL. Initial fluorescence (Read1) is detected using the PerkinElmer ViewLux plate reader equipped with 340 nm excitation and 450 nm emission filters. The final fluorescence (Read2) signal is obtained after 30 min of room temperature incubation. Delta RFU is calculated (Read2 - Read1) and is used to generated dose response curves

Lysine-specific demethylase 5B (Homo sapiens), sequence (Q9UGL1 whole entry, looked up): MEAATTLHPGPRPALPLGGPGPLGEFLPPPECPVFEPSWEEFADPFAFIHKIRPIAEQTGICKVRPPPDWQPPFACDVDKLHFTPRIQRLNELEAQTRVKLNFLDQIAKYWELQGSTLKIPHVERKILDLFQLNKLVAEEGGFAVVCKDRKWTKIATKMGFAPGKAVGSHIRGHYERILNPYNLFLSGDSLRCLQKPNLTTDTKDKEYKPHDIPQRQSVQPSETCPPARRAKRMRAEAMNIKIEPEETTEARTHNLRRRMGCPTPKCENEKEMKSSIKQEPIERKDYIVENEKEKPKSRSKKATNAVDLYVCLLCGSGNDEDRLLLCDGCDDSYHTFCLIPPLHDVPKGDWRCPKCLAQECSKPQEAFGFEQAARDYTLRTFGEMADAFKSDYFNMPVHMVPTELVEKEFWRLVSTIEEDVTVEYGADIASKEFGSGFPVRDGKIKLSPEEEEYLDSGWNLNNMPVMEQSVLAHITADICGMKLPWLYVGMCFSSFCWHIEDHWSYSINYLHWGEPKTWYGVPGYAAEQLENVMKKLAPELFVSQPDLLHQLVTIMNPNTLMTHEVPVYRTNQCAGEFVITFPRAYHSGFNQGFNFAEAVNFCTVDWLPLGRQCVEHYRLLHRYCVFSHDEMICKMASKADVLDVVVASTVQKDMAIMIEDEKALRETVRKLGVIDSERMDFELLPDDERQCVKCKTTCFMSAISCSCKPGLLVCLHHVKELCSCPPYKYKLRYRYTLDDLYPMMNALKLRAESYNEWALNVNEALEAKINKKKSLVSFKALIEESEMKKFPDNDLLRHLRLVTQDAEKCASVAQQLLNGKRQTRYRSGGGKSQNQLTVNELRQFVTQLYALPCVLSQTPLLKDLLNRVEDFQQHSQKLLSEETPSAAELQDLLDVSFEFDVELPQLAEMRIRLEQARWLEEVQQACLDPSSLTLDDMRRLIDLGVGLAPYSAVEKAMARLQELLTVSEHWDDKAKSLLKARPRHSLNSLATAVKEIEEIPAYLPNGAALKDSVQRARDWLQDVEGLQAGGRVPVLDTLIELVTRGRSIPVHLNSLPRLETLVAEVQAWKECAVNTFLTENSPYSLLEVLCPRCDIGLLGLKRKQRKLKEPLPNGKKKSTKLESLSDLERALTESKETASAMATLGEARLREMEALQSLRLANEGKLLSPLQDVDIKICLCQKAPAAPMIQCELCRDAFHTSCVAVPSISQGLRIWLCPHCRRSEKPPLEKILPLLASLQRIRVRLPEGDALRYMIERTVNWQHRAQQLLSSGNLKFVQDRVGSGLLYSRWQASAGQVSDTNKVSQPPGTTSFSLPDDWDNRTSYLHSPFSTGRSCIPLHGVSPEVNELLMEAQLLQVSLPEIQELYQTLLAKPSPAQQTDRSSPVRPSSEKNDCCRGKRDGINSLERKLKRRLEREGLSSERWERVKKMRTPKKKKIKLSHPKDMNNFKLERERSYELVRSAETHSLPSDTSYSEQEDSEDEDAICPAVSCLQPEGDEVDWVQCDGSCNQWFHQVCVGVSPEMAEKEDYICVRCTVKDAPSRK

Compound | activity, negative = inhibition [%]
N[C@@H](Cc1ccc(O)c(I)c1)C(=O)O | -7.59
C[C@H]1CC2C3CCC4=CC(=O)C=C[C@]4(C)[C@@]3(Cl)[C@@H](O)C[C@]2(C)[C@@]1(O)C(=O)CO (stereo not given in full) | -1.11
O=C1C2C=CC=CC2=NC(=S)N1CCN1CCC(=C(c2ccc(F)cc2)c2ccc(F)cc2)CC1 (stereo not given) | -6.14
Cn1cc(C(=O)OCC2CCN(CCNS(C)(=O)=O)CC2)c2ccccc21 | -6.85
O=C(c1ccc2c(c1)OCCO2)N1CCCCC1 | -3.79
N[C@@H](CS(=O)O)C(=O)O | -4.61
CCN(CC)CCCCCCCCOC(=O)c1cc(OC)c(OC)c(OC)c1 | -10.5
COCc1nc2c([nH]1)c(=O)n(C)c(=O)n2CC(C)C | -5.87
c1ccc2c(c1)CCC[C@H]2Nc1nc2ccccc2[nH]1 | -7.62
N#CC(C#N)=C(N)/C(C#N)=C/c1ccc(O)cc1 | -9.24
CO/N=C(\C(=O)N[C@@H]1C(=O)N2C(C(=O)O)=C(CSc3nc(=O)c(O)nn3C)CSC12)c1csc(N)n1 (stereo not given in full) | -14.3
NC(N)=N[C@@H](CCC(=O)O)C(=O)O | -1.71
CN1CCCC1CCOC(C)(c1ccccc1)c1ccc(Cl)cc1 (stereo not given) | -0.721
NC(N)=[N+]1CCc2ccccc2C1 | 2.33
OC[C@H]1O[C@@H](n2cnc3cncnc32)[C@H](O)[C@@H]1O | -2.2
CC(C)(CO)Cc1cc(C(C)(C)C)c(O)c(C(C)(C)C)c1 | -8.2
CC1C(=O)N(C)C(=O)c2nc[nH]c21 (stereo not given) | -5.54
Oc1ccc(/C=C/c2ccc(/C=C/c3ccc(O)cc3)c(Br)c2)cc1 | 662
C#CCn1c(=O)c2c(ncn2C)n(C)c1=O | -2.26
NCCS(=O)O | -4.01

Compound | activity, negative = inhibition [%]
CC#CCOC(=O)c1c(C)nc2sc3c(c2c1N)CCC(O)C3 (stereo not given) | -10.9
CC[C@H](NC(=O)c1c(C)c(-c2ccccc2)nc2ccccc12)c1ccccc1 | -4.22
O=c1ccn([C@@H]2O[C@H](COP(=O)(O)OP(=O)(O)O)[C@@H](O)[C@H]2O)c(=O)[nH]1 | -0.701
COc1ccc2c(c1)CCC1C2CC[C@@]2(C)C1CC[C@@H]2NCCCCCCN1C(=O)C=CC1=O (stereo not given in full) | -20.3
Brc1c(Br)c(Br)c2[nH]cnc2c1Br | 0.346
Cc1cccc(C)c1OCC(N)C(C)C (stereo not given) | -17.4
CCCC[C@@]1(C2CCCC2)Cc2cc(OCC(=O)O)c(Cl)c(Cl)c2C1=O | -4.31
NC(=O)CNCCC(c1ccccc1)c1ccccc1 | 2.72
CNc1ncnc2c1ncn2[C@H]1C[C@H](OP(=O)(O)O)[C@@H](COP(=O)(O)O)O1 | -15.5
N=C(N)c1ccc(N)cc1 | -6.1
CCCn1c(=O)c2[nH]c(-c3ccc(S(=O)(=O)O)cc3)nc2n(CCC)c1=O | 2090
CNCCNS(=O)(=O)c1cccc2cnccc12 | -11.7
OC[C@H]1O[C@H](n2cnc3c(N[C@H]4CCC[C@@H]4O)ncnc32)[C@H](O)[C@@H]1O | -3.36
Nc1nc2c(nc(Br)n2C2OC3COP(=O)(O)O[C@@H]3C2O)c(=O)[nH]1 (stereo not given in full) | -2.81
Nc1ccc(N2C(=O)c3ccccc3C2=O)c(Cl)c1 | -4.03
N[C@H]1CONC1=O | -4.96
COC(=O)C(C)(N)Cc1ccc(O)cc1 (stereo not given) | -17.5
C=CC[C@H](N)C(=O)O | -4.4
CN(CC[C@@H](Oc1ccc(C(F)(F)F)cc1)c1ccccc1)CC(=O)O | -7.4
O=C1Cc2c([nH]c3ccc(Br)cc23)-c2ccccc2N1 | -26.8
